ChEMBL document CHEMBL3988442, “University of Dundee, Small-Polar-MMV Screening Library” (2021)
Out of some 48,000 compounds screened, about 13,000 (27%) showed an effect of 50% or more. The list shows a part of the results.

These compounds were tested on Wolbachia pipientis (assay: Anti-Wolbachia Cell-Based Screen). Conditions: 5 µM.
Format: functional
Parameters: scale not given: in the data most compounds retested in dose-response had high values
In the case of CCc1nc(CN2CCCN(c3cnc4ccccc4n3)CC2)no1, the “Percent Effect” value is reported as -8.028%. Cc1ncsc1C(=O)NC1CCN(Cc2ccc(C#N)cc2)CC1 was tested, and the “Percent Effect” value was -12.71%. With CC(C)(CNC(=O)CSc1nnnn1C1CC1)c1ccccc1F the “Percent Effect” value was 14.51%. In the case of COCCN1C(=O)CC[C@@H]2[C@H]1CCN2S(=O)(=O)c1cccs1, the “Percent Effect” value is reported as 103.5%. COc1cc(F)ccc1N(C)Cc1cccnc1 was tested, and the “Percent Effect” value was -2.533%. In the case of Cc1ncccc1C(=O)N1CCC2(CCc3ccccc3C(=O)N2)C1 (configuration not stated), the “Percent Effect” value is reported as 98.8%. For COCC1c2c(cnn2CC2CC2)CCN1Cc1ccc(OC)cc1 (configuration not stated), the “Percent Effect” value was -7.562%. In the case of Cc1cccnc1CN1CCN(C(=O)CCn2ccc(=O)[nH]c2=O)CC1, the “Percent Effect” value is reported as -10.51%. OCCNC1CCc2cc3c(cc21)OCCO3 (configuration not stated) was tested, and the “Percent Effect” value was -2.778%. With Cc1ccc(CN2CCC3(CC2)CC(c2cccnc2)C(=O)N3C)o1.O=C(O)C(F)(F)F.O=C(O)C(F)(F)F (configuration not stated) the “Percent Effect” value was 111.7%. Cc1ccc(Oc2ncccc2CNC2Cc3ccccc3C2)cn1 was tested, and the “Percent Effect” value was 12.49%. For Cc1cc(N(C)CC2COc3ccccc3O2)nc(N)n1 (configuration not stated), the “Percent Effect” value was -8.93%. In the case of O=C(c1ccco1)N1CCCC2(C1)CN(c1nncs1)CCO2 (configuration not stated), the “Percent Effect” value is reported as 86.33%. C[S+]([O-])c1nncn1CC(=O)c1ccc2c(c1)CCC2 (configuration not stated) was tested, and the “Percent Effect” value was -5.964%. With CCOCC(=O)N1CC[C@H]2OCC[C@@]2(COc2ncccc2F)C1.O=C(O)C(F)(F)F the “Percent Effect” value was -3.289%. With CC(C)(C)c1cnc(CN2CCCS(=O)(=O)CC2)o1 the “Percent Effect” value was -0.7322%. In the case of CC(C)c1nc(C2CCCN2C(=O)c2ccc(N(C)C)nn2)no1 (configuration not stated), the “Percent Effect” value is reported as 2.138%. In the case of CN1CCc2ccc(NCc3cccs3)cc2C1=O, the “Percent Effect” value is reported as -3.883%. In the case of CC(C)=CCN1CCN(C(=O)CSc2ccccn2)[C@H]2CS(=O)(=O)C[C@H]21, the “Percent Effect” value is reported as 6.252%. In the case of CCC(Nc1nc(C)nc2onc(C)c12)c1nc(C)c(C)s1 (configuration not stated), the “Percent Effect” value is reported as 99.23%. CN(Cc1ccc([S+](C)[O-])cc1)c1cncc(Br)c1 (configuration not stated) was tested, and the “Percent Effect” value was 105.7%. In the case of O=c1[nH]c2ccccc2cc1CNCCCN1CCOCC1, the “Percent Effect” value is reported as 102.3%. In the case of NS(=O)(=O)CCNC(=O)c1ccc(-c2ccc(F)cc2)cc1F, the “Percent Effect” value is reported as -11.53%. For CC(C)c1nnsc1CN1CCc2[nH]nc(-c3ccc(F)c(F)c3)c2C1, the “Percent Effect” value was -14.43%. In the case of Cc1nc(CN(Cc2ccccc2)C2CCS(=O)(=O)C2)oc1C (configuration not stated), the “Percent Effect” value is reported as 1.056%. In the case of Cc1nc2c(c(NC(C)C)n1)CCN(C(=O)c1ccno1)CC2.O=C(O)C(F)(F)F, the “Percent Effect” value is reported as -9.631%. In the case of O=C(c1cccc(NCCO)c1)N1CCOCC1, the “Percent Effect” value is reported as 0.9463%. In the case of Cc1cc(=O)n(CC(=O)NCC2CCCO2)c(-c2cccc(Cl)c2)n1 (configuration not stated), the “Percent Effect” value is reported as 14.67%. For COc1cccc(-c2ccc3nc(C4CCN(C(C)=O)CC4)nn3c2)c1, the “Percent Effect” value was 108.3%. Cc1cnc(C(=O)N2CCc3ncnc(C)c3CC2)cn1 was tested, and the “Percent Effect” value was -11.83%. COCCc1ncc(CN2C[C@@H](C(=O)O)[C@H](C(C)C)C2)cn1 was tested, and the “Percent Effect” value was -10.49%. For CCn1c(=O)c2cc(S(N)(=O)=O)ccc2n(CC)c1=O, the “Percent Effect” value was 133.6%. With O=S(=O)(NCCC(O)c1cccs1)c1c(F)cccc1F (configuration not stated) the “Percent Effect” value was 0.3394%. With COc1ccnc(N2CCN(C(=O)c3csc(C)n3)CC2)n1 the “Percent Effect” value was -2.798%. For CCn1nc(C)c(S(=O)(=O)Nc2ccccc2C(=O)OC)c1C, the “Percent Effect” value was -6.756%. CCN(CC1CN(Cc2ncc[nH]2)CCO1)c1cccnn1 (configuration not stated) was tested, and the “Percent Effect” value was 4.051%. For COc1ccc(CN2CCOC[C@H](Oc3cccnc3)C2)cc1, the “Percent Effect” value was -13%. For Cc1nc(CN2CCCC2c2nc(C(C)C)no2)cs1 (configuration not stated), the “Percent Effect” value was -7.461%. For O=C(NC[C@H]1OC[C@@H](NC2CCCC2)[C@@H]1O)C1CCCC1, the “Percent Effect” value was 10.82%. For O=C(O)C(F)(F)F.O=C([C@H]1C[C@H]2OCC[C@H]2N(C(=O)c2ccccn2)C1)N1CCCCO1, the “Percent Effect” value was -2.538%. CO[C@H]1C[C@@H](O)C12CCN(CCCOc1ccc(C(N)=O)cc1)CC2 was tested, and the “Percent Effect” value was 113.2%. COCc1nnc(C(=O)N(C)Cc2cnc3ccccn23)o1 was tested, and the “Percent Effect” value was -16.21%. With Cc1ccnc(C(NC(=O)c2ccc(O)nc2C)C2CC2)n1 (configuration not stated) the “Percent Effect” value was 19.85%. With O=C(c1ccc(NC2CC2)nc1)N1CCC(Nc2cccnn2)CC1 the “Percent Effect” value was 118.5%. With CNC(=O)[C@@H]1C[C@@H](NC(=O)CSc2ccccc2)CN1C1CCOCC1 the “Percent Effect” value was 0.9976%. For COc1ccc(C(=O)Nc2cc(CC(C)C)nn2C)cc1, the “Percent Effect” value was 109.3%. With Cc1ccccc1C(=O)NC[C@@H]1CCN(C(=O)CN2CCCC2)C[C@H]1O the “Percent Effect” value was 2.188%. For Cc1nc(NCCSc2cnn[nH]2)c2c(C)noc2n1, the “Percent Effect” value was -13.5%. In the case of Cc1ccc(-n2nnc(C(=O)NCC(F)(F)F)c2C2CC2)cc1, the “Percent Effect” value is reported as 125.2%. In the case of COCCNC(=O)CSCc1nc(O)c2cc(C(C)C)sc2n1, the “Percent Effect” value is reported as -3.697%. O=C1CCOC[C@]2(CN(Cc3ccccc3)C[C@H]2c2cccnc2)N1 was tested, and the “Percent Effect” value was 97.51%. Cc1cc(C2CCCN(C(=O)COc3ccc(F)cc3)C2)n[nH]1 (configuration not stated) was tested, and the “Percent Effect” value was -12.08%.
